Our source for the Potency and outcome values is PubChem BioAssay (Tox21).

The nature of assay [1]: qHTS assay to identify small molecule agonists of the peroxisome proliferator-activated receptor delta (PPARd) signaling pathway - cell viability counter screen (AID 743211). Also: nearly all actives have a fitted effect of over 55% in size. Also: potency is read from the fitted curve at half-maximal effect. The procedure, abridged:
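Multiplexed format: after the 2 h room-temperature LiveBLAzer B/G FRET step, CellTiter-Glo was added to the same wells. Luminescence after 30 min gave cell viability; compound exposure was 17 h at 37C.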

Assay [2] concerns the target Peroxisome proliferator-activated receptor delta (Homo sapiens) (UniProt Q03181). Briefly: qHTS assay to identify small molecule agonists of the peroxisome proliferator-activated receptor delta (PPARd) signaling pathway (AID 743212; calls by dose curve). The procedure, abridged: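 Cells expressing a UAS-driven beta-lactamase reporter (PPARd-bla HEK293H) were given test compounds after a 5 h settle and kept at 37 C. Reporter activity was then measured as FRET fluorescence using LiveBLAzer B/G substrate.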
For orientation: Quantitative high-throughput screening tests each substance at several concentrations.

Assay [3] is described as follows: qHTS assay to identify small molecule antagonists of the peroxisome proliferator-activated receptor delta (PPARd) signaling pathway - cell viability counter screen (AID 743213). Also: nearly all actives have a fitted effect of over 50% in size. Also: potency is read from the fitted curve at half-maximal effect. A digest of the protocol: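 Agonist-stimulated (L165041, 300 nM final) HEK293H PPARd UAS-bla cells are exposed to compounds for 17 h at 37 C, and ATP-based luminescence (CellTiter-Glo) from the same wells reports cytotoxicity.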

The target in assay [4] is Peroxisome proliferator-activated receptor delta (Homo sapiens) (UniProt Q03181). Description: qHTS assay to identify small molecule antagonists of the peroxisome proliferator-activated receptor delta (PPARd) signaling pathway (AID 743215; active = well fitted inhibition curve with a large enough effect in the signal ratio in the repeat runs, not every such curve was filed as active; the % refers to the signal ratio; also: series mostly up to about 62 µM). A digest of the protocol:
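Fluorescence from cleaved LiveBLAzer B/G FRET substrate (2 h, room temperature) reports PPARd-driven beta-lactamase in HEK293H UAS-bla cells. Cells had been treated 17 h at 37 C with compound plus 300 nM final L165041.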

Assay [5] in a line: qHTS assay to identify small molecule agonists of the farnesoid-X-receptor (FXR) signaling pathway - cell viability counter screen (AID 743218). Also: nearly all actives have a fitted effect of over 45% in size. Also: potency is read from the fitted curve at half-maximal effect. The procedure, abridged:
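Readout: CellTiter-Glo luminescence, 30 min RT, multiplexed after the FXR-bla FRET reading. HEK 293T FXR-UAS-bla cells received compound 5 h post-plating and were incubated 16 h at 37 C.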

Assay [6] can be described thus: qHTS assay to identify small molecule antagonists of the farnesoid-X-receptor (FXR) signaling pathway - cell viability counter screen (AID 743221; active = well fitted cell-killing curve with a large enough effect in the repeat runs, not every such curve was filed as active; also: nearly all actives have a fitted effect of over 50% in size; also: potency is read from the fitted curve at half-maximal effect). A digest of the protocol: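 CellTiter-Glo, 30 min RT, luminescence; same wells as the LiveBLAzer FRET read. Cells: FXR-UAS-bla HEK 293T. Treatment: compound with chenodeoxycholic acid 50 uM final, 16 h at 37 C.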
For assay [7], the target named is Vitamin D3 receptor (Homo sapiens) (UniProt P11473). Briefly: qHTS assay to identify small molecule agonists of the vitamin D receptor (VDR) signaling pathway (AID 743222; calls by dose curve). The procedure, abridged:
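Following 4 h attachment at 37C, VDR-bla cells (2,000 per well) received DMSO-dissolved compounds or controls. After 16 h incubation, LiveBLAzer B/G FRET substrate was added and fluorescence read 2 h later at room temperature.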

Assay [8] shares this target. Briefly: qHTS assay to identify small molecule antagonists of the vitamin D receptor (VDR) signaling pathway (AID 743223; active = well fitted inhibition curve with a large enough effect in the signal ratio in the repeat runs, not every such curve was filed as active; the % refers to the signal ratio; also: potency is read from the fitted curve at half-maximal effect). A digest of the protocol:
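After VDR-bla cells are plated and left 4 h at 37C, DMSO-dissolved compounds and 3 nM (final) calcitriol agonist are added. Incubation continues 16 h at 37C; FRET beta-lactamase substrate then develops 2 h at room temperature.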

A short description of assay [9]: qHTS assay to identify small molecule agonists of the vitamin D receptor (VDR) signaling pathway - cell viability counter screen (AID 743224). Also: nearly all actives have a fitted effect of over 50% in size. Also: potency is read from the fitted curve at half-maximal effect. A digest of the protocol: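 In parallel with the bla FRET readout, cytotoxicity toward VDR-bla cells after 16 h compound exposure was assessed by CellTiter-Glo, with luminescence recorded after a 30 min room-temperature incubation.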

Assay [10] is described as follows: qHTS assay to identify small molecule antagonists of the vitamin D receptor (VDR) signaling pathway - cell viability counter screen (AID 743225). Also: nearly all actives have a fitted effect of over 50% in size. Also: potency is read from the fitted curve at half-maximal effect. A digest of the protocol: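 Cytotoxicity toward the VDR-bla HEK 293T line was scored by ATP-based CellTiter-Glo luminescence, read in the wells already used for the beta-lactamase readout after 16 h compound treatment under 3 nM 1-alpha,25-dihydroxyvitamin D3 stimulation.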

Assay [11] can be described thus: qHTS assay to identify small molecule agonists of the NFkB signaling pathway - cell viability counter screen (AID 1159515; calls by dose curve; also: nearly all actives have a fitted effect of over 55% in size; also: potency is read from the fitted curve at half-maximal effect). The procedure, abridged: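 Plate 2,000 NFkB-bla ME-180 cells/well; incubate overnight. Add compounds, 5 hr at 37 C. Add FRET substrate, 1.5 hr RT. Add CellTiter-Glo, 30 min RT; read luminescence.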
A short description of assay [12]: qHTS assay to identify small molecule agonists of the endoplasmic reticulum stress response signaling pathway - cell viability counter screen (AID 1159517; calls by dose curve). The procedure, abridged: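 Cpd-treated ESRE-bla HeLa (5 hr, 37 C) → LiveBLAzer 2 hr RT → CellTiter-Glo 30 min RT → luminescence.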
Assay [13] is described as follows: qHTS assay to identify small molecule antagonists of the retinoid-related orphan receptor gamma (ROR-gamma) signaling pathway - cell viability counter screen (AID 1159520). Also: nearly all actives have a fitted effect of over 50% in size. Also: potency is read from the fitted curve at half-maximal effect. The procedure, abridged:
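Tet-on ROR gamma CHO cells (1,000/well) were plated 4 hr, given compounds in DMSO for 2 hr at 37 C, then induced with 1 uM final doxycycline for 16 hr. Viability was read as ATP by CellTiter-Glo luminescence after 30 min.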

In assay [14] the target is Nuclear receptor ROR-gamma (Homo sapiens) (UniProt P51449). Description: qHTS assay to identify small molecule antagonists of the retinoid-related orphan receptor gamma (ROR-gamma) signaling pathway (AID 1159521; also: nearly all actives have a fitted effect of over 50% in size; also: potency is read from the fitted curve at half-maximal effect). A digest of the protocol: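 Readout: ONE-Glo luciferase luminescence, 30 min at room temperature. System: Tet-on RORγ CHO, RORE-LUC. Sequence: compound 2 h, doxycycline 1 uM final, 16 h at 37 C.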

A short description of assay [15]: qHTS assay to identify small molecule agonists of the AP-1 signaling pathway - cell viability counter screen (AID 1159525; calls by dose curve; also: nearly all actives have a fitted effect of over 55% in size; also: potency is read from the fitted curve at half-maximal effect). A digest of the protocol: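 Each titration point was normalised to DMSO and tetra n-octyl ammonium bromide controls. The read was Cell Titer Glo luminescence after 30 min at RT, following 5 h compound exposure of ME-180 AP-1-bla cells at 37 °C.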

A short description of assay [16]: qHTS assay to identify small molecule agonists of the AP-1 signaling pathway (AID 1159526; calls by dose curve).
The target in assay [17] is Retinoic acid receptor RXR-alpha (Homo sapiens) (UniProt P19793). Briefly: qHTS assay to identify small molecule agonists of the RXR signaling pathway (AID 1159527; calls by dose curve; also: nearly all actives have a fitted effect of over 35% in size). A digest of the protocol: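 Reporter activation is measured as beta-lactamase activity via FRET substrate cleavage (emission 460/530 nm) in HEK 293T cells expressing an RXR-alpha-driven bla construct, following 16 hr compound exposure at 37 C.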
Chain of Retinoic acid receptor RXR-alpha (Homo sapiens) (P19793 whole entry, looked up): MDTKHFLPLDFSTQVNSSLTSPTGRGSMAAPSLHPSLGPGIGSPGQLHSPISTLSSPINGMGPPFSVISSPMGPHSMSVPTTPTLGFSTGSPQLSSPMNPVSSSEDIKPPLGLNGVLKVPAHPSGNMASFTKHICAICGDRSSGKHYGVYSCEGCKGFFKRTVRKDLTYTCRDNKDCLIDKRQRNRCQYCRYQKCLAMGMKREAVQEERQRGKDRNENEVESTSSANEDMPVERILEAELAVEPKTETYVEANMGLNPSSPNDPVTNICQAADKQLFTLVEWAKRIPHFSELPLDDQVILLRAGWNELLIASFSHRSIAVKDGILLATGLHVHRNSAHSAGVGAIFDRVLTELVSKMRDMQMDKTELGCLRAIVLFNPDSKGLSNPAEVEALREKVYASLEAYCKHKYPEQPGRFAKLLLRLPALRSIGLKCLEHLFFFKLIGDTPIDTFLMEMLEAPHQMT

A short description of assay [18]: qHTS assay to identify small molecule agonists of the endoplasmic reticulum stress response signaling pathway (AID 1159516; active = well fitted activation curve with a large enough effect in the signal ratio in the repeat runs, not every such curve was filed as active; the % refers to the signal ratio). A digest of the protocol: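 Beta-lactamase expression from the ER stress response element in HeLa reporter cells is quantified with the LiveBLAzer B/G FRET substrate, read at 405 nm excitation after 2 hr at room temperature, following 5 hr compound treatment at 37 C.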

Where “and” joins values, the source holds several entries; their conditions need not be identical. Identical values can stand only once. Inconclusive results are not listed. Some structures have more than one record in an assay (separate samples or runs), and their calls can disagree. Calls of active or inactive are those of the source. Unless noted, calls follow the shape of the dose curve; as a rule, active = well fitted curve in the direction sought with a large enough effect in the repeat runs; inconclusive = weak or mixed curves; inactive = no such curve, though single readings can be large; an effect the other way counts as inactive or inconclusive.

Chain of Peroxisome proliferator-activated receptor delta (Homo sapiens) (Q03181 whole entry, looked up): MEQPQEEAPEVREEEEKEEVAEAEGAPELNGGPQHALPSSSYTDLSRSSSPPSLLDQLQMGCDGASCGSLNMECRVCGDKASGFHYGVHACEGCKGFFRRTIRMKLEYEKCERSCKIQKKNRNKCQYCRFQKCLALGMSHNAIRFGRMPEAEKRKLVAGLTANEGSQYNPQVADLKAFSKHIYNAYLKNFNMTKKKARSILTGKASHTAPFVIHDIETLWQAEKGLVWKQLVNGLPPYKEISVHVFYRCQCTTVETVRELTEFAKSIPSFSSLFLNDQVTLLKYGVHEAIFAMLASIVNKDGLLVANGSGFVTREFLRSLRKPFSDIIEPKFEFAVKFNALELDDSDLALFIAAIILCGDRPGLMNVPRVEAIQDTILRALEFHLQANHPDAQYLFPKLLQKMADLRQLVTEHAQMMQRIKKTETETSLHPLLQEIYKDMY
Chain of Vitamin D3 receptor (Homo sapiens) (P11473 whole entry, looked up): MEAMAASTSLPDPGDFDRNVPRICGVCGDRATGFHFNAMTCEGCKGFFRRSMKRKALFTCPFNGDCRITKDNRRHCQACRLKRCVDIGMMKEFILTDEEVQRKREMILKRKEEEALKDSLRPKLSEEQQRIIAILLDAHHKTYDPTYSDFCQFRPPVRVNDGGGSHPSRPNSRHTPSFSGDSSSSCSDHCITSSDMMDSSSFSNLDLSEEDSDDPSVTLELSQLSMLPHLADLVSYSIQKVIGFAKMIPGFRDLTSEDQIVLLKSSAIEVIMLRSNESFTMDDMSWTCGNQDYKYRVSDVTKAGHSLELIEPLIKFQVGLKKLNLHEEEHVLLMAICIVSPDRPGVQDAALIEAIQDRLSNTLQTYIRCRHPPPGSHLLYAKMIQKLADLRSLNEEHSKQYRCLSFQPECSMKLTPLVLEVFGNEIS

In the case of `Cc1cccc(N=Nc2ccc(N(C)C)cc2)c1`, the Potency result in assay [1], in [2], in [3], in [4], in assay [5] and in assay [6] was “inactive” in each case. Also, the Potency entry in assay [8], in [9], in [10], in [11], in assay [12] and in assay [13] was “inactive” throughout. The Potency result in [14], in [15] and in assay [17] was “inactive” in each case. Besides, the outcome in assay [7] and in [16] was inactive.

In the case of `OC(c1ccc(Cl)cc1)(c1cncnc1)c1ccccc1Cl` (stereo not given), the Potency entry in [2], in assay [3], in assay [5], in [6], in assay [8] and in assay [9] was “inactive” in each case. Also, the Potency result in assay [10], in [11], in assay [18] and in [15] was “inactive” throughout. Also, the result in assay [7] and in assay [16] was inactive. In addition, the Potency was 15.6 µM (active) and inactive in assay [13]; 4.4 µM (active) and 54.5 µM (active) in assay [14].

On to `CCOP(=O)(O)OCC` (tested in a mixture with another compound), for which the Potency entry is “inactive and 21.7 µM (active)” in [1]; “inactive and 19.3 µM (active)” in assay [3]; “inactive and 48.6 µM (active)” in assay [6]; “inactive and 17.2 µM (active)” in assay [9]; “inactive and 54.5 µM (active)” in assay [11]; “inactive and 54 µM (active)” in assay [13]. Besides, the Potency result in [15] was “inactive and 48.6 µM (active)”. In addition, the Potency result in assay [18] and in [17] was “inactive” throughout. Moreover, the result in assay [16] was inactive.

For the compound `O=[N+]([O-])c1ccc(Cl)c([N+](=O)[O-])c1`, the Potency in [1] is 19.8 µM (active) and 19.5 µM (active); in assay [3], 24.9 µM (active) and 19.5 µM (active); in [5], 54.9 µM (active); in assay [8] it was 22.2 µM (active) and 21.9 µM (active); in assay [10], 19.8 µM (active) and 19.5 µM (active); in [11], 49.7 µM (active) and 54.9 µM (active). For the same compound, the Potency was 49.3 µM (active) and 21.7 µM (active) in [13]; 6.21 µM (active) and 6.86 µM (active) in assay [14]; 35.2 µM (active) and 34.7 µM (active) in assay [15].

Consider `N#Cc1c(Cl)c(Cl)c(Cl)c(C#N)c1Cl`, for which the Potency in [1] was 6.79 µM (active) and 6.92 µM (active); in assay [3], 15.2 µM (active) and 5.49 µM (active); in [5] it was 21.5 µM (active) and 15.5 µM (active); in assay [6], 24.1 µM (active) and 21.9 µM (active); in assay [9] it was 1.91 µM (active) and 1.95 µM (active); in assay [10], 6.79 µM (active) and 8.71 µM (active). Besides, the Potency in [13] is 1.51 µM (active) and 864 nM (active); in assay [14] it was 1.9 µM (active) and 1.22 µM (active); in [15] it was 7.76 µM (active). In [7], the outcome was inactive. In [11], the Potency entry is “inactive”.

Turning to `COC(=O)Nc1nc2ccccc2[nH]1`, the Potency result in assay [1], in assay [2], in [3], in assay [5], in [6] and in assay [9] was “inactive” in each case. Moreover, the Potency entry in assay [10], in assay [11], in assay [18], in assay [13], in assay [14] and in assay [15] was “inactive” in each case. The call in assay [7] and in assay [16] was inactive.
